# Measurements published in PubChem BioAssay.
# Several values for one entry are separate records, joined by “and”; a condition that tells them apart may be missing. Equal values may be shown once. Some compounds were tested as several samples or in several runs, with calls that do not always agree. Activity calls are given as the source filed them.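 Rule for the calls, unless noted: active = thallium flux through the channel raised or lowered by more than 3 SD from vehicle-only wells, actives on both sides; inactive = the rest.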
# Assays:
# [1] = Cy5 fluorescence interference with SSB-bound oligo, artefact control for HCV NS3 helicase inhibitor project, biochemical, NIH Clinical Collection, E. coli SSB (AID 743268; call rule not given here)
# [2] = tested on: Hepatitis C virus NS3 helicase; experiment: HCV NS3 helicase inhibitors, primary screen, biochemical, fluorescence polarization, NIH Clinical Collection (AID 743270; call rule not given here); conditions: NS3 helicase binding to Cy5-dT15 DNA, stronger effect = higher value, concentration not given here
# [3] = target: Single-stranded DNA-binding protein (Escherichia coli (strain K12)) (UniProt P0AGE0); experiment: E. coli SSB displacement from DNA, counter-screen for HCV NS3 helicase inhibitor project, biochemical, fluorescence polarization, NIH Clinical Collection (AID 743271; in the data active = inhibition above about 28%); conditions: stronger effect = higher value, concentration not given here
# [4] = fluorescence interference in NS3h assay format, artefact control for HCV NS3 helicase inhibitor project, biochemical, NIH Clinical Collection (AID 743272; call rule not given here;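 note: HCV NS3 helicase with a Cy5 labelled single stranded DNA probe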); conditions: fluorescence interference counterscreen, stronger effect = lower value
# [5] = modulation of C. elegans fzo-1 (AID 1259413; call rule not given here;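 note: fzo-1 mutant C. elegans worms in liquid wells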); conditions: C. elegans fzo-1 modulator screen, mean read-out; stronger effect = higher value
# [6] = survival rescue of mitochondrial mutant cells in low glucose, primary screen, MELAS cybrids, Rieske KO mouse fibroblasts, CellTiter-Glo (AID 1508586;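 active = mean z-score across replicates of 1.96 or higher in either the MELAS or the Rieske mutant cell line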;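 note: z relative to plate mean and SD of compound and empty wells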)
# [7] = ovarian cancer cell viability with rucaparib, profiling panel, oncology-focused library, rucaparib conditional (AID 1508598;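 active = normalized viability below 100% at a tested concentration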); conditions: patient-derived ovarian cancer cells, CellTiter-Glo viability, 144 h, stronger effect = lower value
# [8] = tested on: F380Y; experiment: modulators of BK channel variants, profiling panel, selectivity assay, cell-based, U2OS BacMam, thallium flux, beta subunits (AID 1259406); conditions: at 30 µM;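 note: initial slope of Thallos dye fluorescence rise after thallium is added; log ratio against the mean of 0.3% DMSO vehicle wells on the same plate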
# [9] = tested on: F380Y/beta1; experiment: as above; conditions: at 30 µM
# [10] = tested on: F380Y/beta2Delta; experiment: as above; conditions: at 30 µM
# [11] = tested on: F380Y/beta4; experiment: as above; conditions: at 30 µM
# [12] = target: Calcium-activated potassium channel subunit alpha-1 (Homo sapiens) + Leucine-rich repeat-containing protein 26 (Homo sapiens) (UniProt Q12791+Q2I0M4); experiment: as above; conditions: F380Y/Slo1WT/gamma1, at 30 µM
# [13] = tested on: R275C; experiment: as above; conditions: at 30 µM
# [14] = tested on: R275C/beta1; experiment: as above; conditions: at 30 µM
# [15] = tested on: R275C/beta2Delta; experiment: as above; conditions: at 30 µM
# [16] = tested on: R275C/beta4; experiment: as above; conditions: at 30 µM
# [17] = tested on: R275C/Slo1WT/beta2; experiment: as above; conditions: at 30 µM
# [18] = liver-stage malaria parasite growth inhibition, primary screen, cell-based, HepG2, luciferase luminescence, HepG2 viability (AID 624349; in the data active = parasite load remaining mostly below about 12%, no sharp cut-off; inactive = mostly above about 10%;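 note: 100% = mean of DMSO negative control wells on the same plate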); conditions: P. berghei liver stage in HepG2, luciferase luminescence, concentration not given here; parasite load remaining: stronger effect = lower value; viability: measured here: HepG2 viability without parasites
# [19] = sensitizers of A549 cells to miR-34 induction, primary screen, imaging, A549 dox-inducible miR-34, nuclei and caspase counts (AID 1347080;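 active = compounds whose cell count with miR-34 switched on is under 0.7 times the count with it off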); conditions: A549 miR-34 inducible, Hoechst nuclei count, 48 h
# [20] = viability rescue of complex I mutant cybrids, primary screen, cell-based, galactose medium, ATP luminescence (AID 1645843;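 active = z-score of at least 1.8 in each of two replicates, scored against plate mean and spread of sample wells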;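 note: positive z means more ATP and so rescue of galactose-driven cybrid death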); conditions: complex I mutant cybrid cells, 72 h, stronger effect = higher value
# [21] = MELAS cybrid survival, CellTiter-Glo 48 h, stronger effect = higher value
# [22] = Rieske KO mouse fibroblast survival, CellTiter-Glo 72 h
# [23] = stronger effect = lower value, cell number ratio, induced over uninduced
# [24] = measured here: relative caspase fold change +Dox/-Dox
# [25] = measured here: total cells with miR-34 induction, stronger effect = lower value
# [26] = measured here: total cells without miR-34 induction
# Chain of Calcium-activated potassium channel subunit alpha-1 (Homo sapiens) + Leucine-rich repeat-containing protein 26 (Homo sapiens) (Q2I0M4 whole entry, looked up, one chain of several): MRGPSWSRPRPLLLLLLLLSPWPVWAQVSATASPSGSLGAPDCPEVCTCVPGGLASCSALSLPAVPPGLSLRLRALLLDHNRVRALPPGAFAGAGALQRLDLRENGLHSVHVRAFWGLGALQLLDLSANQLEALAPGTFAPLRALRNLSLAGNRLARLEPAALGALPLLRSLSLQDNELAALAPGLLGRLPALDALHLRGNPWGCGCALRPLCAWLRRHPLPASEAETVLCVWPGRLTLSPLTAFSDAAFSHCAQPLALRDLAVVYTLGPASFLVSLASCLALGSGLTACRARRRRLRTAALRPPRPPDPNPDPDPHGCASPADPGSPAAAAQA
structure (smiles),measurement,setting,value
O=C(c1ccc(OCCN2CCCCC2)cc1)c1c(-c2ccc(O)cc2)sc2cc(O)ccc12,fluorescence ratio,[1],1.04 (inactive)
same,inhibition,[2],-7.73% (inactive)
same,inhibition,[3],4.1% (inactive)
same,fluorescence ratio,[4],0.8 (active)
same,mean signal,[5],205 (inactive)
same,z-score,[6]; [21],-0.537 (inactive) and -0.644 (inactive) and -0.85 (inactive)
same,z-score,[6]; [22],0.306 and -0.238 and 0.0318
same,viability,"[7]; at 0.000305 µM, OCI-C5x cells, with rucaparib 10 µM, 100% = cells with rucaparib alone",108% (inactive)
same,viability,"[7]; at 0.000305 µM, OCI-C5x cells, without rucaparib",112% (inactive)
same,viability,"[7]; at 0.000305 µM, OCI-P5x cells, with rucaparib 20 µM, 100% = cells with rucaparib alone",101% (inactive)
same,viability,"[7]; at 0.000305 µM, OCI-P5x cells, without rucaparib",110% (inactive)
same,viability,"[7]; at 0.00122 µM, OCI-C5x cells, with rucaparib 10 µM, 100% = cells with rucaparib alone",116% (inactive)
same,viability,"[7]; at 0.00122 µM, OCI-C5x cells, without rucaparib",116% (inactive)
same,viability,"[7]; at 0.00122 µM, OCI-P5x cells, with rucaparib 20 µM, 100% = cells with rucaparib alone",97.6% (active)
same,viability,"[7]; at 0.00122 µM, OCI-P5x cells, without rucaparib",103% (inactive)
same,viability,"[7]; at 0.00488 µM, OCI-C5x cells, with rucaparib 10 µM, 100% = cells with rucaparib alone",131% (inactive)
same,viability,"[7]; at 0.00488 µM, OCI-C5x cells, without rucaparib",107% (inactive)
same,viability,"[7]; at 0.00488 µM, OCI-P5x cells, with rucaparib 20 µM, 100% = cells with rucaparib alone",79.4% (active)
same,viability,"[7]; at 0.00488 µM, OCI-P5x cells, without rucaparib",94.8% (active)
same,viability,"[7]; at 0.0195 µM, OCI-C5x cells, with rucaparib 10 µM, 100% = cells with rucaparib alone",113% (inactive)
same,viability,"[7]; at 0.0195 µM, OCI-C5x cells, without rucaparib",110% (inactive)
same,viability,"[7]; at 0.0195 µM, OCI-P5x cells, with rucaparib 20 µM, 100% = cells with rucaparib alone",90% (active)
same,viability,"[7]; at 0.0195 µM, OCI-P5x cells, without rucaparib",94.3% (active)
same,viability,"[7]; at 0.0781 µM, OCI-C5x cells, with rucaparib 10 µM, 100% = cells with rucaparib alone",121% (inactive)
same,viability,"[7]; at 0.0781 µM, OCI-C5x cells, without rucaparib",107% (inactive)
same,viability,"[7]; at 0.0781 µM, OCI-P5x cells, with rucaparib 20 µM, 100% = cells with rucaparib alone",118% (inactive)
same,viability,"[7]; at 0.0781 µM, OCI-P5x cells, without rucaparib",125% (inactive)
same,viability,"[7]; at 0.313 µM, OCI-C5x cells, with rucaparib 10 µM, 100% = cells with rucaparib alone",114% (inactive)
same,viability,"[7]; at 0.313 µM, OCI-C5x cells, without rucaparib",118% (inactive)
same,viability,"[7]; at 0.313 µM, OCI-P5x cells, with rucaparib 20 µM, 100% = cells with rucaparib alone",105% (inactive)
same,viability,"[7]; at 0.313 µM, OCI-P5x cells, without rucaparib",104% (inactive)
same,viability,"[7]; at 1.25 µM, OCI-C5x cells, with rucaparib 10 µM, 100% = cells with rucaparib alone",134% (inactive)
same,viability,"[7]; at 1.25 µM, OCI-C5x cells, without rucaparib",117% (inactive)
same,viability,"[7]; at 1.25 µM, OCI-P5x cells, with rucaparib 20 µM, 100% = cells with rucaparib alone",89.1% (active)
same,viability,"[7]; at 1.25 µM, OCI-P5x cells, without rucaparib",101% (inactive)
same,viability,"[7]; at 5 µM, OCI-C5x cells, with rucaparib 10 µM, 100% = cells with rucaparib alone",124% (inactive)
same,viability,"[7]; at 5 µM, OCI-C5x cells, without rucaparib",109% (inactive)
same,viability,"[7]; at 5 µM, OCI-P5x cells, with rucaparib 20 µM, 100% = cells with rucaparib alone",40% (active)
same,viability,"[7]; at 5 µM, OCI-P5x cells, without rucaparib",63.8% (active)
same,log fold change Tl+ flux,[8],0.0852 (inactive)
same,log fold change Tl+ flux,[9],0.00638 (inactive)
same,log fold change Tl+ flux,[10],0.0463 (inactive)
same,log fold change Tl+ flux,[11],0.0721 (inactive)
same,log fold change Tl+ flux,[12],-0.00263 (inactive)
same,log fold change Tl+ flux,[13],0.0285 (inactive)
same,log fold change Tl+ flux,[14],0.00107 (inactive)
same,log fold change Tl+ flux,[15],0.0378 (inactive)
same,log fold change Tl+ flux,[16],0.0617 (inactive)
same,log fold change Tl+ flux,[17],-0.0543 (inactive)
CNCC[C@@H](Oc1ccccc1C)c1ccccc1,parasite load remaining,[18],70.5% (inactive)
same,viability,[18],66.2%
same,fluorescence ratio,[1],1.06 (inactive)
same,inhibition,[2],-0.4% (inactive)
same,inhibition,[3],-3.95% (inactive)
same,fluorescence ratio,[4],0.98 (inactive)
same,mean signal,[5],246 (inactive)
same,fold change,[19]; [23],0.908 (inactive)
same,fold change,[19]; [24],1.95
same,cell count,[19]; [25],7910
same,cell count,[19]; [26],8710
same,z-score,[6]; [21],-1.06 (inactive)
same,z-score,[6]; [22],-0.171
same,z-score,[20],-0.26 (inactive)
same,log fold change Tl+ flux,[8],0.0847 (inactive)
same,log fold change Tl+ flux,[9],-0.000881 (inactive)
same,log fold change Tl+ flux,[10],0.0334 (inactive)
same,log fold change Tl+ flux,[11],0.0851 (inactive)
same,log fold change Tl+ flux,[12],-0.0181 (inactive)
same,log fold change Tl+ flux,[13],-0.0128 (inactive)
same,log fold change Tl+ flux,[14],0.0385 (inactive)
same,log fold change Tl+ flux,[15],0.125 (active)
same,log fold change Tl+ flux,[16],0.0404 (inactive)
same,log fold change Tl+ flux,[17],-0.0597 (inactive)
O=c1[nH]c(=O)n(C2CCCO2)cc1F (stereo unspecified),parasite load remaining,[18],107% (inactive) and 21.2% (inactive)
same,viability,[18],73.5% and 76.5%
same,fluorescence ratio,[1],1.08 (inactive)
same,inhibition,[2],6.73% (inactive)
same,inhibition,[3],5.29% (inactive)
same,fluorescence ratio,[4],1.04 (inactive)
same,mean signal,[5],283 (inactive)
same,fold change,[19]; [23],0.803 (inactive) and 0.835 (inactive) and 0.463 (active)
same,fold change,[19]; [24],1.28 and 1.27 and 3.72
same,cell count,[19]; [25],7370 and 6840 and 4080
same,cell count,[19]; [26],9180 and 8190 and 8820
same,z-score,[6]; [21],-0.322 (inactive) and 0.511 (inactive) and 0.255 (inactive)
same,z-score,[6]; [22],-0.199 and -0.575 and -0.0895
same,z-score,[20],1.17 (inactive) and 0.3 (inactive)
same,log fold change Tl+ flux,[8],-0.0407 (inactive)
same,log fold change Tl+ flux,[9],0.033 (inactive)
same,log fold change Tl+ flux,[10],-0.0133 (inactive)
same,log fold change Tl+ flux,[11],-0.0214 (inactive)
same,log fold change Tl+ flux,[12],0.0446 (inactive)
same,log fold change Tl+ flux,[13],-0.0615 (inactive)
same,log fold change Tl+ flux,[14],-0.0291 (inactive)
same,log fold change Tl+ flux,[15],-0.0162 (inactive)
same,log fold change Tl+ flux,[16],-0.0234 (inactive)
same,log fold change Tl+ flux,[17],0.00334 (inactive)
Cc1noc(C)c1C(=O)Sc1nccc(C(F)(F)F)n1,log fold change Tl+ flux,[8],-0.0193 (inactive)
same,log fold change Tl+ flux,[9],0.00713 (inactive)
same,log fold change Tl+ flux,[10],-0.00114 (inactive)
same,log fold change Tl+ flux,[11],0.0508 (inactive)
same,log fold change Tl+ flux,[12],-0.00072 (inactive)
same,log fold change Tl+ flux,[13],0.00122 (inactive)
same,log fold change Tl+ flux,[14],0.0433 (inactive)
same,log fold change Tl+ flux,[15],-0.013 (inactive)
same,log fold change Tl+ flux,[16],0.0297 (inactive)
same,log fold change Tl+ flux,[17],-0.0512 (inactive)
C/C(=C\C(=O)OCCCCCCCCC(=O)O)C[C@@H]1OC[C@H](C[C@@H]2O[C@H]2[C@@H](C)[C@H](C)O)[C@@H](O)[C@H]1O,parasite load remaining,[18],65% (inactive)
same,viability,[18],116%
same,fluorescence ratio,[1],1.04 (inactive)
same,inhibition,[2],-4.09% (inactive)
same,inhibition,[3],-5.05% (inactive)
same,fluorescence ratio,[4],1.03 (inactive)
same,mean signal,[5],235 (inactive)
same,fold change,[19]; [23],0.967 (inactive)
same,fold change,[19]; [24],0.766
same,cell count,[19]; [25],7890
same,cell count,[19]; [26],8160
same,z-score,[6]; [21],-3.53 (inactive)
same,z-score,[6]; [22],-3.7
same,z-score,[20],-1.42 (inactive)
same,log fold change Tl+ flux,[8],0.0421 (inactive)
same,log fold change Tl+ flux,[9],-0.0188 (inactive)
same,log fold change Tl+ flux,[10],0.0619 (inactive)
same,log fold change Tl+ flux,[11],0.0116 (inactive)
same,log fold change Tl+ flux,[12],0.0402 (inactive)
same,log fold change Tl+ flux,[13],-0.0142 (inactive)
same,log fold change Tl+ flux,[14],-0.0156 (inactive)
same,log fold change Tl+ flux,[15],-0.0137 (inactive)
same,log fold change Tl+ flux,[16],0.0262 (inactive)
same,log fold change Tl+ flux,[17],-0.00127 (inactive)
